# Source: PubChem BioAssay AID1273 (Columbia University Molecular Screening Center, 2008)
# Hit rate of the full screen: of about 130,000 compounds, about 1,200 (0.92%) were called active.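 The calls were made as follows: active = inhibition above the mean plus 3 SD, with well images judged a real hit on visual review (cut at about 60% in these data, passing the limit was not always enough); inconclusive = inhibition over the cutoff but images rejected on review; inactive = inhibition not above the cutoff.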 Many of the other results were omitted from the sample, so actives are more common in it than they were.
# Assay: insulin gene promoter suppression in islet cells – imaging, TRM-6 cells (human fetal islet line), eGFP reporter, cell count, primary screen (AID 1273;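 as to normalized cell count: cells exposed to compound for 48 h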)
# Settings: at 2 µM, reporter expression induced with tamoxifen; inhibition: stronger effect = higher value; normalized cell count: measured here: cell count, toxicity
SMILES,inhibition,normalized cell count
Cc1nnc(SCC(=O)N2CCN(c3ccccc3)CC2)n1-c1ccccc1,-41% (inactive),117%
CC(OC(=O)CCc1nc(=O)c2ccccc2n1C)C(=O)NCc1ccc2c(c1)OCO2 (stereo unspecified),-58.8% (inactive),141%
CCOC(=O)CSc1nc(C)cc2c1C(=O)OC2,28.6% (inactive),94.5%
CN(C)c1ccc(C=NCCc2ccc(S(N)(=O)=O)cc2)cc1,31.2% (inactive),121%
COc1ccc(NC(=O)CSc2nnc(-c3cccs3)n2Cc2ccco2)cc1OC,72.7% (active),109%
O=C1c2ccccc2C(=O)N1CCC(O)C[N+](=O)[O-] (stereo unspecified),-17.6% (inactive),90.3%
Clc1ccc(-c2csc(-c3ccncc3)n2)cc1,-16.7% (inactive),49.8%
O=C(O)Cc1ccc(NCc2ccccc2Cl)cc1,0% (inactive),111%
C/C(=N\NC(=O)C(N)=O)c1ccc2c(c1)OCCO2,-41.2% (inactive),156%
COC(=O)c1cc(C)sc1NC(=O)CC1Nc2ccccc2NC1=O (stereo unspecified),40.5% (inactive),145%
OC(c1nnc(-c2ccccc2)o1)c1cccs1 (stereo unspecified),75% (active),106%
O=C(COC(=O)c1ccccn1)Nc1cccc2ccccc12,-83.3% (inactive),96%
CC1Cc2ccccc2N1S(=O)(=O)c1c(N)n(C)c(=O)n(C)c1=O (stereo unspecified),-66.7% (inactive),73.2%
COc1ccccc1CSc1nc2ccccc2[nH]1,-54.8% (inactive),124%
Cn1nnnc1SCC(=O)N1CCN(C(c2ccccc2)c2ccccc2)CC1,-18.9% (inactive),68.2%
Cc1c(Br)ccc(NC(=O)COc2ccccc2C(N)=O)c1C,-5.26% (inactive),50.7%
COC(=O)CC1=NN(c2ccccc2)C(=O)C1,0% (inactive),102%
CCOc1ccc(CCN2C(=O)c3cccnc3C2=O)cc1OCC,68.4% (active),94.8%
CN(C)CCNC(=O)/C(=C/c1cccc([N+](=O)[O-])c1)NC(=O)c1ccccc1,-14.3% (inactive),101%
Cc1cc2nnc(SCC(=O)N3CCN(c4ccccc4)CC3)n2c(N)n1,74.3% (active),82.1%
COc1ccccc1NC(=O)CC(NCCN(C)C)C(=O)O (stereo unspecified),72.4% (active),43%
Cc1nnsc1C(=O)N/N=C/c1cccc(C(F)(F)F)c1,-86.7% (inactive),39.6%

SMILES,inhibition,normalized cell count
COC(=O)c1ccc(CN(c2ccccc2OC)S(=O)(=O)c2cccs2)o1,7.89% (inactive),71.6%
CC(NC(=S)NC1CCCCC1)C(c1ccccc1)N1CCOCC1 (stereo unspecified),-38.9% (inactive),111%
O=C(CSc1nnnn1-c1ccc2c(c1)CCC2)Nc1ccc2c(c1)OCCO2,28.6% (inactive),88.2%
C/C(Cn1nnc2ccccc21)=N\OC(=O)c1cc(F)c(F)cc1Cl,-55% (inactive),99.6%
O=C(CSc1nc2ccccc2[nH]1)c1cccs1,42.9% (inactive),105%
CN(CC(=O)Nc1cccc2c1CCCC2)S(=O)(=O)c1ccc(Cl)cc1,38.5% (inactive),112%
Cc1ccc(N(C(=O)Cc2cccs2)C2C=CS(=O)(=O)C2)cc1Cl (stereo unspecified),15% (inactive),128%
O=C(O)CSCC(=O)Nc1ccc(C(F)(F)F)cc1,29.4% (inactive),92.1%
CCOC(=O)c1ccc(NC(=O)C2CC(=O)Nc3nc4ccccc4n32)cc1 (stereo unspecified),-36.4% (inactive),131%
Cc1ccccc1NC(=O)Cc1nnc(SCC(=O)N2CCN(c3ccccc3)CC2)n1C,18.2% (inactive),112%
CCOC(=O)c1nnn(-c2nonc2-n2cccc2)c1CN1CCOCC1,13.9% (inactive),62.1%
O=Cc1ccc(OCc2cn3ccccc3n2)cc1,36.4% (inactive),194%
Cc1cnc(C(=O)OCC(=O)Nc2ccc(Cl)cc2Cl)cn1,81.5% (active),20%
Fc1ccccc1/C=C1\CCCC2=C1Nc1ncnn1C2c1ccccc1F (stereo unspecified),86.1% (active),102%
O=C(CCN1C(=O)c2ccccc2C1=O)NCCCn1ccnc1,-16.7% (inactive),84.2%
Cc1nc2ccccc2cc1C(=O)N/N=C/c1ccc([N+](=O)[O-])cc1,75% (active),81%
O=C(CNCc1ccc(Cl)cc1)Nc1cccc(C(=O)O)c1,38.5% (inactive),79.9%
CC(=O)c1cc(C#N)c(SCC(=O)C(C)(C)C)nc1C,65.4% (active),142%
O=C(c1ccccc1)N1CCN(c2ccc([N+](=O)[O-])c(NCc3ccco3)c2)CC1,-9.68% (inactive),122%
Cc1ccc(Cl)c(NC(=O)CN2CCN(C=O)CC2)c1,-71.4% (inactive),117%
CN(C)CCNC(=O)C(C(=O)c1ccccc1)n1ccccc1=O (stereo unspecified),86.7% (active),49.3%
